# Assay results taken from the supplement of paper PMC3545927.
# This is one part of the list. The true hit rate is not given.
# B1: HC1410 (peptide)
# chain: CAKANLLSVEAGNASASA
# B2: HC2500 (peptide)
# chain: CASCPCSAHLAGNASASA
# B3: HC2020 (peptide)
# chain: CAVCCCSMSYAGNASASA
# B4: HC984 (peptide)
# chain: CATCMSADLEAGNASASA
# B5: HC225 (peptide)
# chain: CAGFADLMGYAGNASASA
# B6: HC210 (peptide)
# chain: CASPRGSRPSAGNASASA
# B7: FS-300 (peptide)
# chain: CASPNRSRRHAGNASASA
# B8: FS-945 (peptide)
# chain: CAMSMRVRRHAGNASASA
# B9: HC837 (peptide)
# chain: CAGSVTVPHPAGNASASA
# B10: HC520 (peptide)
# chain: CAVVLLFLLLAGNASASA
# B11: HC871 (peptide)
# chain: CALDVSVIPTAGNASASA
# B12: HC894 (peptide)
# chain: CADPTFTIETAGNASASA
# B13: HC1904 (peptide)
# chain: CATTPCSGIWAGNASASA
# B14: HC1137 (peptide)
# chain: CAVTQLLRRLAGNASASA
# B15: HC971 (peptide)
# chain: CAPTPLLYRLAGNASASA
# B16: FS-1554 (peptide)
# chain: CAPSRRQQRAAGNASASA
# B17: FS-1555 (peptide)
# chain: CAPSRRTRRLAGNASASA
# B18: FS-60 (peptide)
# chain: CALWGRTRRLAGNASASA
# B19: FS-1054 (peptide)
# chain: CAPSCRYRRLAGNASASA
# B20: HC1705 (peptide)
# chain: CAMELCSQHLAGNASASA
# B21: HC18 (peptide)
# chain: CAMEENSQHLAGNASASA
# B22: HC355 (peptide)
# chain: CAGGSAGHTVAGNASASA
# B23: HC1999 (peptide)
# chain: CAPVCCSMSYAGNASASA
# B24: HC1156 (peptide)
# chain: CAFKTWLKAKAGNASASA
# B25: HC1550 (peptide)
# chain: CADLELITSCAGNASASA
# B26: FS-623 (peptide)
# chain: CAQSLRCRRCAGNASASA
# B27: FS-498 (peptide)
# chain: CASGARRRRCAGNASASA
# B28: FS-1558 (peptide)
# chain: CAQVMRRRRCAGNASASA
# B29: FS-503 (peptide)
# chain: CASQLRYRRCAGNASASA
# B30: HC1586 (peptide)
# chain: CASVLIARDQAGNASASA
# B31: FS-989 (peptide)
# chain: CAEHHRSRRCAGNASASA
# B32: FS-986 (peptide)
# chain: CADPQRSRRCAGNASASA
# B33: FS-1014 (peptide)
# chain: CAIPDRLRKCAGNASASA
# B34: HC1787 (peptide)
# chain: CAFEMEECSQAGNASASA
# B35: HC2397 (peptide)
# chain: CAEVPCHRSSAGNASASA
# B36: FS-1616 (peptide)
# chain: CASTGYPKRSAGNASASA
# B37: HC2360 (peptide)
# chain: CAEVCCHRPSAGNASASA
# B38: FS-766 (peptide)
# chain: CAEVRRVGRSAGNASASA
# B39: FS-617 (peptide)
# chain: CALYSRVGRSAGNASASA
# B40: FS-1281 (peptide)
# chain: CASHSREGRSAGNASASA
# B41: HC2353 (peptide)
# chain: CAEVRCHRPSAGNASASA
# B42: FS-1168 (peptide)
# chain: CASTGRVGRSAGNASASA
# B43: NG8 (peptide)
# chain: CAAIFQGPIDAGNASASA
# Target: furin, P09958
# Sequence (P09958 whole entry): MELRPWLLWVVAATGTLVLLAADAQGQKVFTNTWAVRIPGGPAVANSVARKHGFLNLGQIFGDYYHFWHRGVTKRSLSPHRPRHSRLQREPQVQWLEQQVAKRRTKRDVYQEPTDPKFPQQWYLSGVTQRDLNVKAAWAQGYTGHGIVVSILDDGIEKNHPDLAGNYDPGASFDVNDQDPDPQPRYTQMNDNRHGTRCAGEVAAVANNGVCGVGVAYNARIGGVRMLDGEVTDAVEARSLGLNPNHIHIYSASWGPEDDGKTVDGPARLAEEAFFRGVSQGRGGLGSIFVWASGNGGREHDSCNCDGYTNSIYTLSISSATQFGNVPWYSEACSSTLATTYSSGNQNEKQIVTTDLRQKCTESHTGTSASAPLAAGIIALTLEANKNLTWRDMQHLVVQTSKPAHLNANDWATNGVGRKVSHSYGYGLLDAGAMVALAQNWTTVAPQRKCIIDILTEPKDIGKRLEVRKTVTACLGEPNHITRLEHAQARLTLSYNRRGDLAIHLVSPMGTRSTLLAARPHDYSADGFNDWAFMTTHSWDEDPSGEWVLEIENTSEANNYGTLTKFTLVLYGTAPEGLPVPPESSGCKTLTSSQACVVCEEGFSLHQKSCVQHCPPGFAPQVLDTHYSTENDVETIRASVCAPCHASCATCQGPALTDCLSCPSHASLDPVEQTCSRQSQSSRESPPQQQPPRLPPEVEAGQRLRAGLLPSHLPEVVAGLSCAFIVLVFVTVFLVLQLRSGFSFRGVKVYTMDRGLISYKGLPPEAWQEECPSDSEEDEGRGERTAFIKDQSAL
# Experiment: furin cleavage Z-score vs untreated control; higher = more cleavage, active = 3.5 or more, inactive = 1 or less, 8 variable residues between constant flanks
# Description: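 Multiplexed peptide-cDNA fusion cleavage assay. 8-mer variable peptides flanked by constant Cys-Ala (N-term) and Ala-Gly-Asn-Ala-Ser-Ala-Ser-Ala (C-term) and conjugated to a cDNA oligonucleotide were bead-immobilised via the N-terminus. They were treated with purified furin at a 1:10 enzyme:substrate ratio in 50 mM HEPES pH 7.5, 1 mM CaCl2, 100 mM NaCl for 7.5, 15 or 30 min. Released cDNA was counted by next-generation sequencing, and log counts versus no-furin controls were lowess-adjusted and converted to robust Z-scores.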
Sequence,furin cleavage Z-score (7.5 min),furin cleavage Z-score (15 min),furin cleavage Z-score (30 min)
B1,-0.514 (inactive),-0.264 (inactive),-1.3 (inactive)
B2,0.854 (inactive),-0.381 (inactive),0.717 (inactive)
B3,0.181 (inactive),1.69,1.02
B4,0.644 (inactive),0.775 (inactive),1.54
B5,-1.18 (inactive),-0.646 (inactive),-1.14 (inactive)
B6,0.189 (inactive),0.149 (inactive),-0.107 (inactive)
B7,9.77 (active),10.7 (active),7.23 (active)
B8,10 (active),10.3 (active),7.98 (active)
B9,0.881 (inactive),0.63 (inactive),0.486 (inactive)
B10,-0.794 (inactive),-0.656 (inactive),-1.88 (inactive)
B11,-2.6 (inactive),-1.18 (inactive),-0.758 (inactive)
B12,-0.863 (inactive),-0.464 (inactive),-0.935 (inactive)
B13,-0.536 (inactive),0.611 (inactive),-1.36 (inactive)
B14,0.0354 (inactive),-1.42 (inactive),-1.96 (inactive)
B15,-0.296 (inactive),0.704 (inactive),0.366 (inactive)
B16,9.53 (active),8.72 (active),7.58 (active)
B17,7.98 (active),11.7 (active),8.56 (active)
B18,1.66,4.15 (active),3.16
B19,4.67 (active),7.06 (active),7.38 (active)
B20,2.69,0.76 (inactive),2.04
B21,0.787 (inactive),0.956 (inactive),2.04
B22,0.866 (inactive),-0.487 (inactive),0.0302 (inactive)

Sequence,furin cleavage Z-score (7.5 min),furin cleavage Z-score (15 min),furin cleavage Z-score (30 min)
B23,0.302 (inactive),-0.969 (inactive),1.74
B24,-0.496 (inactive),-0.829 (inactive),-0.782 (inactive)
B25,0.66 (inactive),-0.229 (inactive),0.498 (inactive)
B26,-0.625 (inactive),-0.00103 (inactive),-0.127 (inactive)
B27,0.58 (inactive),0.416 (inactive),0.773 (inactive)
B28,7.16 (active),5.85 (active),4.82 (active)
B29,5.96 (active),7.81 (active),5.84 (active)
B30,0.606 (inactive),0.779 (inactive),-0.441 (inactive)
B31,2.96,3.54 (active),3.96 (active)
B32,0.928 (inactive),0.649 (inactive),1.13
B33,-0.934 (inactive),-0.376 (inactive),-0.995 (inactive)
B34,-0.0244 (inactive),-1.03 (inactive),0.747 (inactive)
B35,0.159 (inactive),1.25,1.43
B36,0.639 (inactive),-0.301 (inactive),-0.705 (inactive)
B37,0.494 (inactive),0.659 (inactive),-0.0079 (inactive)
B38,5.5 (active),6.28 (active),4.53 (active)
B39,8 (active),8.87 (active),7.73 (active)
B40,2.57,1.17,3.76 (active)
B41,1.89,0.104 (inactive),-0.327 (inactive)
B42,4.32 (active),6.64 (active),7 (active)
B43,-1.22 (inactive),0.323 (inactive),-1.13 (inactive)
